Experimental data: PubChem BioAssay (Tox21)
Inconclusive results are not listed. Active and inactive are the calls of the source. Unless noted, calls come from the whole dose curve; as a rule, active = well fitted curve in the direction sought with a large enough effect in the repeat runs; inconclusive = weak or mixed curves; inactive = no such curve, though single readings can be large; an effect the other way counts as inactive or inconclusive.

Key:
[1] = qHTS assay for small molecules that induce genotoxicity in human embryonic kidney cells expressing luciferase-tagged ATAD5 (AID 651632); note: nearly all actives have a fitted effect of over 15% in size
Method in brief: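 Reporter cells (HEK293T) express luciferase-tagged ATAD5, a protein that accumulates after DNA damage. Treat 16 hr at 37C/5% CO2, add Amplite, wait 30 min at RT, and read luminescence.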

[2] = qHTS assay for small molecule agonists of the p53 signaling pathway - cell viability (AID 651633; calls by dose curve;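 note: p53RE-bla HCT reporter cells with a stable beta-lactamase p53 reporter; series mostly up to about 83 µM; nearly all actives have a fitted effect of over 30% in size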)
Method in brief: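 p53RE-bla cells, seeded at 4,000 per well and rested 5 h at 37 C/5% CO2, received compounds in DMSO for 16 h at 37 C. CellTiter-Glo was then added, and luminescence was read after 30 min at room temperature to gauge cytotoxicity.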

[3] = qHTS assay for small molecule disruptors of the mitochondrial membrane potential - cell viability (AID 720634; calls by dose curve;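 note: human HepG2 liver cancer cells; series mostly up to about 83 µM; nearly all actives have a fitted effect of over 20% in size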)
Method in brief: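 Measuring cytotoxicity alongside mitochondrial potential, the screen quantified ATP by luminescence in HepG2 cells after 1 hr compound incubation and a 30 min room-temperature CellTiter-Glo step.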

[4] = qHTS assay to test for compound auto fluorescence at 590 nm (red) in HepG2 cells (AID 720674)
Method in brief: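 Compound auto-fluorescence is scored relative to Rose Bengal sodium, measured at 540/590 nm in live HepG2 cultures after 1 hr compound contact (37 C, 5% CO2).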

[5] = qHTS assay to test for compound auto fluorescence at 535 nm (green) in HepG2 cells (AID 720675)
[6] = qHTS assay to test for compound auto fluorescence at 460 nm (blue) in HEK293 cells (AID 720678)
Method in brief: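 HEK293 cells (2,000 per well, medium with 10% dialyzed FBS) attached for 4-5 hr at 37C, then received compound and stood overnight at 37C, 5% CO2. Blue fluorescence was read at Ex/Em 405/460 nm and expressed relative to triamterene.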

[7] = qHTS assay to test for compound auto fluorescence at 590 nm (red) in HEK293 cells (AID 720679)
Method in brief: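 HEK293 cells (2,000/well, medium with 10% dialyzed FBS) attached for 4-5 hr at 37C, received 23 nL compound and were incubated overnight at 37C, 5% CO2. Red fluorescence was then read at 540/590nm Ex/Em, referenced to Rose Bengal sodium.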

[8] = qHTS assay to test for compound auto fluorescence at 535 nm (green) in HEK293 cells (AID 720680)
[9] = qHTS assay to test for compound auto fluorescence at 460 nm (blue) in HEK293 cell free culture (AID 720681)
Method in brief: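 Test compounds were pinned into cell-free culture medium (DMEM with 10% FBS) and fluorescence was read directly at Ex/Em 405/460 nm. Signals were expressed as fluorescence equivalents of triamterene, with DMSO vehicle as control.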

[10] = qHTS assay to test for compound auto fluorescence at 535 nm (green) in HEK293 cell free culture (AID 720682)
Method in brief: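 Green-channel intensity (Ex/Em 485/535 nm) was recorded from compound-treated wells containing only DMEM with 10% FBS. Fluorescein provided the equivalency standard.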

[11] = qHTS assay to test for compound auto fluorescence at 590 nm (red) in HEK293 cell free culture (AID 720683)
Method in brief: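 Tox21 10K library compounds were pinned into cell-free DMEM with 10% FBS and fluorescence was read at excitation 540 nm. Activity is expressed as Rose Bengal sodium equivalency.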

[12] = qHTS assay to test for compound auto fluorescence at 590 nm (red) in HepG2 cell free culture (AID 720684)
Method in brief: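 Measured in medium alone (MEM containing 10% FBS) following pintool addition of compound; emission at 590 nm with 540 nm excitation, referenced to Rose Bengal sodium.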

[13] = qHTS assay to test for compound auto fluorescence at 460 nm (blue) in HepG2 cell free culture (AID 720685)
Method in brief: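 Compound (23 nL) or DMSO pinned into cell-free MEM with 10% FBS; blue fluorescence read at 405/460 nm excitation/emission, expressed as auto-fluorescence equivalency to triamterene.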

[14] = qHTS assay to test for compound auto fluorescence at 535 nm (green) in HepG2 cell free culture (AID 720686)
[15] = qHTS assay to test for compound auto fluorescence at 460 nm (blue) in HepG2 cells (AID 720687)
Method in brief: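 Cells (2,000/well in MEM with 10% FBS) attached overnight at 37 C, then were exposed to compound or DMSO for 1 hr at 37 C, 5% CO2. Fluorescence read at Ex/Em 405/460 nm, expressed as triamterene-equivalent signal.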

[16] = target: Glucocorticoid receptor (Homo sapiens) (UniProt P04150); assay: qHTS assay to identify small molecule agonists of the glucocorticoid receptor (GR) signaling pathway (AID 720691; active = well fitted activation curve with a large enough effect in the signal ratio in the repeat runs, not every such curve was filed as active; the % refers to the signal ratio)
Chain of Glucocorticoid receptor (Homo sapiens) (P04150 whole entry, looked up): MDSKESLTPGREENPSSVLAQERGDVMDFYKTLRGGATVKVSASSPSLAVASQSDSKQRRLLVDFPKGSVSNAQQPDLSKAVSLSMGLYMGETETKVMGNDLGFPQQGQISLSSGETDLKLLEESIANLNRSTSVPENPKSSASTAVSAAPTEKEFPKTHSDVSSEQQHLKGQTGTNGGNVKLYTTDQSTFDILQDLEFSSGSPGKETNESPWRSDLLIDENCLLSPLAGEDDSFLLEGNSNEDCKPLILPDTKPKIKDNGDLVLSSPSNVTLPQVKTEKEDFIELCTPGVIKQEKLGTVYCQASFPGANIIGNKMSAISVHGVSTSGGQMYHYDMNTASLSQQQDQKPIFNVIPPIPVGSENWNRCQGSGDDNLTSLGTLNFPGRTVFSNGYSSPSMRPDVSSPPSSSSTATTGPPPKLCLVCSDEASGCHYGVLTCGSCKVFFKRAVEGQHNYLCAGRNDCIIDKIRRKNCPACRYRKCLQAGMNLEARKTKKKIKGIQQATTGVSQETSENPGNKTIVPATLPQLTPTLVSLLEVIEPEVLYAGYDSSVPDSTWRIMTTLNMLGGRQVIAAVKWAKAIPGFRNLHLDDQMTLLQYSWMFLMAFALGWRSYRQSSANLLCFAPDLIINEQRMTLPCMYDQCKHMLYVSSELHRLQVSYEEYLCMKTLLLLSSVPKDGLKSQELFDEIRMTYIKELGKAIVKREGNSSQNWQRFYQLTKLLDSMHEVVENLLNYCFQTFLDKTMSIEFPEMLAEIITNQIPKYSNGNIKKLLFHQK
Method in brief: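 Reporter read-out: fluorescence intensity following 2 h room-temperature LiveBLAzer B/G FRET substrate loading. Prior step: GR-bla HeLa cells held 4 h, then treated 18 h at 37 C.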

[17] = target: Glucocorticoid receptor (Homo sapiens) (UniProt P04150); assay: qHTS assay to identify small molecule antagonists of the glucocorticoid receptor (GR) signaling pathway (AID 720692; active = well fitted inhibition curve with a large enough effect in the signal ratio in the repeat runs, not every such curve was filed as active; the % refers to the signal ratio)
Method in brief: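 Dexamethasone (5 nM final) stimulated a stably integrated GRE-beta-lactamase reporter in HeLa cells during 18 h co-incubation with compounds; signal was quantified as fluorescence intensity of B/G FRET substrate after 2 h.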

[18] = qHTS assay for small molecules that induce genotoxicity in human embryonic kidney cells expressing luciferase-tagged ATAD5 - cell viability (AID 651634; calls by dose curve; note: nearly all actives have a fitted effect of over 25% in size)
Method in brief: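 Seeding of 2,000 HEK293T ATAD5-luciferase cells per well preceded pin-tool compound transfer. Plates sat 15.5 hr at 37C under 5% CO2, then fluorescence was read after 30 min with CellTiter-Fluor.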

[19] = qHTS assay for small molecule disruptors of the mitochondrial membrane potential (AID 720635)
Method in brief: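 HepG2 cells (2,000/well) attached overnight at 37C, then took compound for 1 hr at 37C, 5% CO2. Mito-MPS dye was added for 30 min; fluorescence was read at 490/535 nm (monomers) and 540/590 nm (aggregates).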

Measured: Potency

COc1ccc(C=O)cc1O
not listed: [18] | [19]
inactive: all other assays above

C[N+]1(C)CCCCC1
not listed: [1] | [12] | [16] | [17]
inactive: all other assays above

CN(C)C1CCCCC1
not listed: [1] | [12] | [14] | [15] | [17] | [18] | [19]
inactive: all other assays above

CCN(CCO)CCO
not listed: [1] | [12] | [17] | [19]
inactive: all other assays above

O=[N+]([O-])c1cccc(CCl)c1
not listed: [1] | [15] | [19]
inactive: all other assays above

Cc1ccc2cc(C)ccc2c1
not listed: [1] | [18] | [19]
inactive: all other assays above

CC(C)(N)Cc1ccc(Cl)cc1
not listed: [1] | [6] | [16] | [17] | [18] | [19]
inactive: all other assays above

CNC(=O)NC(O)C(Cl)(Cl)Cl (stereo not given)
not listed: [16] | [17] | [18] | [19]
inactive: all other assays above

O=c1[nH]c2ccccc2o1
not listed: [2] | [15] | [17]
inactive: all other assays above
